21 compounds from PubChem BioAssay (EPA / NIEHS) can be followed below.

What is called AC50 is the midpoint of the concentration-response curve, whichever way the signal moves.

Records with an inconclusive call do not appear. Active and inactive are the calls of the source. Rule for the calls: active = hit-call score of the fitted dose curve at least 0.9, where 1 is the maximum; inconclusive = response in the unintended direction; inactive = score below 0.9.

The target in this experiment is human Retinoid X Receptor beta (RXRb), RXRB (gene 6257) (UniProt P28702). The experiment is described as follows: ATG_RXRb_TRANS: Attagene TRANS-FACTORIAL HepG2 Assay for human Retinoid X Receptor beta (RXRb) (AID 2283013). Summed up: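 Readout is reporter transcript induction after 24 h dosing. It is measured by RT-PCR of total RNA followed by fluorescent capillary electrophoresis. HepG2 liver cells carry transfected multiple reporter units driven by an exogenous RXRb-Gal4 fusion; activity is relative to DMSO.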
human Retinoid X Receptor beta (RXRb), RXRB (gene 6257), sequence (P28702 whole entry, looked up, the tested form may be a part): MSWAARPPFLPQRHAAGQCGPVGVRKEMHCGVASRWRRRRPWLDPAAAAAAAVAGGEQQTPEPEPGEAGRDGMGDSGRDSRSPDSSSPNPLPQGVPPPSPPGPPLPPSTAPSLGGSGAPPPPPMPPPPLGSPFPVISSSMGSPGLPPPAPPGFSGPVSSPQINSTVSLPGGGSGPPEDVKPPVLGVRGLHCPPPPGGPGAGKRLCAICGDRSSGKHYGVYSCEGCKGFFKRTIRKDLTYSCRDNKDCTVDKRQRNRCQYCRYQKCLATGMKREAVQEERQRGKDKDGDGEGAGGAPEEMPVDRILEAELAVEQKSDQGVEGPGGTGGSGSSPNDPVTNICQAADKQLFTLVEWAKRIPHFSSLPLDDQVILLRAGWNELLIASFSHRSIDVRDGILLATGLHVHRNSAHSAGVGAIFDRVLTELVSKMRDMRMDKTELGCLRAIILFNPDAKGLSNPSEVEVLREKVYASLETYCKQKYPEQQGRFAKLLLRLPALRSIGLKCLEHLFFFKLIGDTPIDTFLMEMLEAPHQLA
With `Oc1ccccc1O`, the outcome was inactive.

Consider `CC(C)(O)c1ccc(CNC(=O)c2cccnc2Oc2ccc(F)cc2)cc1`, for which the compound was called inactive.

For the compound `CC(C)COC(=O)CCCCC(=O)OCC(C)C`, the outcome was inactive.

With `COc1ccc(C(=O)Nc2nc3ccccc3c(NCc3ccccc3)c2C#N)cc1`, the result was inactive.

`O=C1O[C@H]([C@H](O)CO)C(O)=C1O`: the outcome was inactive.

Turning to `C/C=C/c1ccc(OC)cc1`, the call was inactive.

For `O=C(O)CN(CC(=O)O)CC(=O)O`, the compound was called inactive.

For `O=NO`, the compound was classed as inactive.

Regarding `CCCC[C@H]1CN(CC2CCOCC2)C(=O)OC12CCN(C1(C)CCN(C(=O)c3c(C)ncnc3C)CC1)CC2`, the compound was classed as inactive.

With `Cc1cc(SC2=C(O)C[C@@](CCc3ccc(N)cc3)(C(C)C)OC2=O)c(C(C)(C)C)cc1CO`, the call was inactive.

Turning to `CN(C)CCCN(C)CCCN(C)C`, the AC50 is 23.8 µM (active).

Turning to `O=C(O)c1cccnc1`, the outcome was inactive.

For the compound `CCCCCCCCCC[N+](C)(C)[O-]`, the compound was called inactive.

As for `CCCCc1nc2cccnc2n1Cc1ccc(-c2ccccc2-c2nnn[nH]2)cc1`, the compound was called inactive.

For `CC1(C)C(=O)NC(=O)N1CO`, the result was inactive.

As to `CCCCCCCCCCCCCCOS(=O)(=O)O`, the outcome was inactive.

For the compound `CCc1nc(N)nc(N)c1-c1ccc(Cl)cc1`, the compound was classed as inactive.

Turning to `COC(=O)[C@H]1[C@H]2C[C@@H]3c4[nH]c5cc(OC)ccc5c4CCN3C[C@H]2C[C@@H](OC(=O)c2cc(OC)c(OC)c(OC)c2)[C@@H]1OC`, the call was inactive.

As to `CCCCCCC(CCCCCCCCCCC(=O)OCC(COC(C)=O)OC(C)=O)OC(C)=O` (stereo unspecified), the half-maximal activity concentration (AC50) is 50 µM (active).

As for `O=C1c2c(O)cccc2Cc2cccc(O)c21`, the compound was called inactive.

For the compound `CCCCOC(=O)CCCCC(=O)OCCCC`, the compound was classed as inactive.
